PubChem BioAssay (Tox21)
Inconclusive results are not listed. Active and inactive are the calls of the source. Unless noted, the call rests on the fitted dose curve; in most records, active means well fitted curve in the direction sought with a large enough effect in the repeat runs; inconclusive means weak or mixed curves; inactive means no such curve, though single readings can be large; an effect the other way counts as inactive or inconclusive.

Key:
[1] = qHTS assay to identify small molecule antagonists of the estrogen receptor beta (ER-beta) signaling pathway - cell viability counter screen (AID 1259382);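 further: HEK293T cells carrying ER-beta-UAS-bla reporter stimulated with estradiol; series mostly up to about 92 µM; nearly all actives have a fitted effect of over 55% in size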
Method in brief: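 ER-beta-UAS-bla HEK293T cells (2,000/well, 2% charcoal-stripped FBS) were pre-incubated 6 hr at 37C, then given compound plus 1nM final 17-beta-estradiol for 16 hr. Viability was read in the same wells by CellTiter-Glo luminescence after 30 min at room temperature.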

[2] = target: Estrogen receptor (Homo sapiens) (UniProt P03372); assay: qHTS assay to identify small molecule agonists of the estrogen receptor alpha (ER-alpha) signaling pathway in the presence of an antagonist (AID 1259383; calls by dose curve; further: top concentration of the series differs between compounds; nearly all actives have a fitted effect of over 15% in size)
Method in brief: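 VM7Luc4E2 cells (endogenous full-length ER-alpha, 4×ERE-luciferase) were precultured 5 days in phenol red-free medium with 10% charcoal-stripped FBS, given 10.0nM ICI-182,780 (final), then treated with compounds at 15 concentrations for 22hr at 37C; luminescence read with ONE-Glo.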

[3] = target: Thyrotropin receptor (Homo sapiens) (UniProt P16473); assay: qHTS assay to identify small molecule antagonists of the thyroid stimulating hormone receptor (TSHR) signaling pathway (AID 1259385; calls by dose curve; further: nearly all actives have a fitted effect of over 20% in size)
Method in brief: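 Antagonist mode: compound-treated TSHR-expressing HEK293 cells were stimulated with 1.5 ng/mL TSH (final) in presence of Ro20-1724 for 30 min at RT. HTRF cAMP detection after 1 h; each compound tested at 15 concentrations, triplicate.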

[4] = qHTS assay to identify small molecule agonists of the estrogen receptor alpha (ER-alpha) signaling pathway in the presence of an antagonist - cell viability counter screen (AID 1259386);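 further: series mostly up to about 92 µM; cells exposed to compounds for 22 h at 37 °C before the viability read; nearly all actives have a fitted effect of over 30% in size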
Method in brief: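 VM7Luc4E2 cells (endogenous full-length ER-alpha, 4×ERE-luciferase) were held 5 days in phenol red-free medium with 10% charcoal-stripped FBS, plated, then given 10.0nM ICI-182,780 and compounds at 15 concentrations for 22hr at 37C; viability read by CellTiter-Fluor fluorescence.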

[5] = target: Progesterone receptor (Homo sapiens) (UniProt P06401); assay: qHTS assay to identify small molecule agonists of the progesterone receptor (PR) signaling pathway (AID 1346784; calls by dose curve; further: nearly all actives have a fitted effect of over 30% in size)
Method in brief: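 Compounds were tested for PR agonism in HEK 293T cells bearing a beta-lactamase gene under UAS control. Treatment lasted 16 hr at 37C; signal came from fluorescence of a FRET substrate.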

[6] = qHTS assay to identify small molecule agonists of the progesterone receptor (PR) signaling pathway - cell viability counter screen (AID 1346799; calls by dose curve; further: nearly all actives have a fitted effect of over 45% in size)
Method in brief: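 Here, 3,000 PR-UAS-bla HEK293T cells per well were treated with compounds for 16 hr after a 6 hr preincubation at 37C and 5% CO2; cell viability is the CellTiter-Glo luminescence signal.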

[7] = qHTS assay to identify small molecule antagonists of the TGF-beta/Smad signaling pathway - cell viability counter screen (AID 1346824); further: nearly all actives have a fitted effect of over 50% in size
Method in brief: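 Cytotoxicity counter-screen run in the same wells as the beta-lactamase Smad reporter read: CellTiter-Glo luminescence after 30 min at room temperature. HEK 293T SBE-bla cells had 5 hr compound exposure at 37 C with TGF-beta1 (0.25 ng/mL stock).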

[8] = qHTS assay to identify small molecule agonists or antagonists of the thyroid stimulating hormone receptor (TSHR) signaling pathway - wild type cell line counter screen (AID 1259384; calls by dose curve)
Method in brief: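 Counter screen in untransfected Hek293: compounds (15-point titration, triplicate) plus phosphodiesterase inhibitor Ro20-1724 added after 18 h plating; 30 min RT. Intracellular cAMP via competitive d2/cryptate immunoassay, 1 h incubation.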

[9] = target: Progesterone receptor (Homo sapiens) (UniProt P06401); assay: qHTS assay to identify small molecule antagonists of the progesterone receptor (PR) signaling pathway (AID 1346795; active means well fitted inhibition curve with a large enough effect in the signal ratio in the repeat runs, not every such curve was filed as active; the % refers to the signal ratio)
Method in brief: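 In HEK293T cells bearing the PR-UAS-bla reporter, compound effects on promegestone-driven (1 nM) beta-lactamase expression are assessed after 16 hr using a fluorescent FRET substrate incubated 2 hr at room temperature.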

[10] = qHTS assay to identify small molecule antagonists of the progesterone receptor (PR) signaling pathway - cell viability counter screen (AID 1346798); further: series mostly up to about 92 µM; nearly all actives have a fitted effect of over 50% in size
Method in brief: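 Following a 4 hr attachment, PR-UAS-bla HEK293T cells in charcoal-stripped FBS medium were exposed to compounds with R5020 for 16 hr; CellTiter-Glo was added and luminescence read after 30 min at room temperature.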

Measured: Potency

Sequence of Progesterone receptor (Homo sapiens) (P06401 whole entry, looked up): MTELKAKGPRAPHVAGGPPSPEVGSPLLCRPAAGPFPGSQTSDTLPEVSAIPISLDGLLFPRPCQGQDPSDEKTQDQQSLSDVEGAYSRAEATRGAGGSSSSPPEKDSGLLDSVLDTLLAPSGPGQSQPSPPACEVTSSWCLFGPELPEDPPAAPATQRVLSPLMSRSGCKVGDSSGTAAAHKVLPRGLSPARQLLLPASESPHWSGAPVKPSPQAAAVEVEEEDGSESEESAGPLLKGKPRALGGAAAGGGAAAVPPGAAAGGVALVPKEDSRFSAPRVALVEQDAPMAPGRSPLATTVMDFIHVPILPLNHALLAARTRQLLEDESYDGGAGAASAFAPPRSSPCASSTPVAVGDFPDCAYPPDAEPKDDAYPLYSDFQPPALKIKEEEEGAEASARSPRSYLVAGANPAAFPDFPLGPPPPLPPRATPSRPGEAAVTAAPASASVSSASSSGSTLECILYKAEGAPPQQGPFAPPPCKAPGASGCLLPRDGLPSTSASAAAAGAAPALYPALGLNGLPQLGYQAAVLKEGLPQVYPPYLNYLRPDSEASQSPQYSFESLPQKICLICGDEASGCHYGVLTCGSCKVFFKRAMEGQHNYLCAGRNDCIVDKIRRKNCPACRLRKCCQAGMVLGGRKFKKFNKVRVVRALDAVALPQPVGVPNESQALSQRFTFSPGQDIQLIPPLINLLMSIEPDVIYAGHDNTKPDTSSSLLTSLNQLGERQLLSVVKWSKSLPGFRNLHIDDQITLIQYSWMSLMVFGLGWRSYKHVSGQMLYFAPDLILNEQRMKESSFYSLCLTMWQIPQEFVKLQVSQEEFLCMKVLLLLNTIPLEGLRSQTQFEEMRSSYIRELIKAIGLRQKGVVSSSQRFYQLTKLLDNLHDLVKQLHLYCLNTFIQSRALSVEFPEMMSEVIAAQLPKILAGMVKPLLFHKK
Sequence of Estrogen receptor (Homo sapiens) (P03372 whole entry, looked up): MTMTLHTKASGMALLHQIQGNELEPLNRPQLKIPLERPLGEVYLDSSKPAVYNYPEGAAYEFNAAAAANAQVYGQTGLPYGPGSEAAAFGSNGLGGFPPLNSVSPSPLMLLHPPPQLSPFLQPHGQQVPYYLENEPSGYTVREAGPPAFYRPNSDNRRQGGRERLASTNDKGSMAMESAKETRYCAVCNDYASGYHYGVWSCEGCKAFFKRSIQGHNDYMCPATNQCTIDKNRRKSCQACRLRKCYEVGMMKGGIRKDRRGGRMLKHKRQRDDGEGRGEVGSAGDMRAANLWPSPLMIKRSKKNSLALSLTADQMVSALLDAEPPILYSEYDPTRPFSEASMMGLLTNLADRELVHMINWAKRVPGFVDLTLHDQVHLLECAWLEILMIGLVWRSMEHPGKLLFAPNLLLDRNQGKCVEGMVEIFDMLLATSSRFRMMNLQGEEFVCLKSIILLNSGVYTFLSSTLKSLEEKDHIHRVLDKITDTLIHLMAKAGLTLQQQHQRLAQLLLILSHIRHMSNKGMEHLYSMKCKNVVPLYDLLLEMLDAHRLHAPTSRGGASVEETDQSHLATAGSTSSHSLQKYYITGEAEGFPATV
Sequence of Thyrotropin receptor (Homo sapiens) (P16473 whole entry, looked up): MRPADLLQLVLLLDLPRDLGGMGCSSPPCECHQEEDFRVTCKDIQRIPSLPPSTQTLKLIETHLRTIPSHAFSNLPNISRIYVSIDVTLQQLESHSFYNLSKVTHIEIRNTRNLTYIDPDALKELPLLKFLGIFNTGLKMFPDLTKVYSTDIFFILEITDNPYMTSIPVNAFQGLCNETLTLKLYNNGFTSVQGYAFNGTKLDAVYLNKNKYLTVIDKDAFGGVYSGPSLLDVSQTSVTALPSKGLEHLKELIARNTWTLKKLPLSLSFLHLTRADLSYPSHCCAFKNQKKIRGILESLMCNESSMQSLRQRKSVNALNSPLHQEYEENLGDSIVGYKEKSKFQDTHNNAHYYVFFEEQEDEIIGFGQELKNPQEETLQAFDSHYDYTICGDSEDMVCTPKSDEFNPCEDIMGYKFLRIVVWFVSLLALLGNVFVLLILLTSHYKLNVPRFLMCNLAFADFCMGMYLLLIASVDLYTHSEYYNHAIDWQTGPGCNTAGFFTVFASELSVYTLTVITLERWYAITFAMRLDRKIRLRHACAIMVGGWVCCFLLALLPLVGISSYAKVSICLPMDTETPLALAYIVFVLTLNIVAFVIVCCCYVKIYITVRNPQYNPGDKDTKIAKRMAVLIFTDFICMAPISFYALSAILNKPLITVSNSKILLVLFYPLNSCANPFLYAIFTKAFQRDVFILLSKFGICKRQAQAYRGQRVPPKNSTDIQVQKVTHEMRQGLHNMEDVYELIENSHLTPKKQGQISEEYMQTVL

C[Si]1(C)O[Si](C)(C)O[Si](C)(C)O[Si](C)(C)O[Si](C)(C)O1
inactive: [1] | [2] | [3] | [4] | [5] | [6] | [7]

CC1=NN(c2ccc(S(=O)(=O)O)cc2)C(=O)C1
inactive: [1] | [8] | [3] | [4] | [5] | [9] | [10] | [6] | [7]

CC(C)(C)NC[C@H](O)COc1cccc2c1CCCC2=O
inactive: [1] | [2] | [4] | [5] | [9] | [10] | [6] | [7]

CC(=O)CC(=O)Nc1ccc(C)cc1C
inactive: [1] | [8] | [3] | [4] | [5] | [10] | [6] | [7]

CC(C)=CCC[C@@](C)(O)[C@H]1CC=C(C)CC1
inactive: [1] | [8] | [3] | [4] | [5] | [9] | [6] | [7]

CNCCS(=O)(=O)O
inactive: [1] | [8] | [3] | [4] | [5] | [9] | [10] | [6] | [7]

CCCC(=O)OCCC(C)CCC=C(C)C (stereo not given)
inactive: [1] | [8] | [3] | [4] | [5] | [9] | [10] | [6] | [7]

Cc1ncc([N+](=O)[O-])n1CC(C)O (stereo not given)
inactive: [1] | [2] | [4] | [5] | [9] | [10] | [6] | [7]

COc1cc2c(cc1OC)C(=O)C(CC1CCN(Cc3ccccc3)CC1)C2 (stereo not given)
inactive: [1] | [2] | [3] | [9] | [10] | [6] | [7]

CC(C)[C@H]1CC[C@H](C)C[C@@H]1O
inactive: [1] | [8] | [3] | [4] | [5] | [10] | [6] | [7]

OC[C@@H](O)C(O)[C@@H](O)CO (stereo not given in full)
inactive: [1] | [8] | [3] | [4] | [5] | [9] | [10] | [6] | [7]

CC(=O)OCC(=O)Nc1cc(C#N)cc(NC(=O)COC(C)=O)c1Cl
inactive: [1] | [2] | [3] | [4] | [10] | [6] | [7]

CC(O)CC(C)O (stereo not given)
inactive: [1] | [8] | [3] | [4] | [5] | [9] | [10] | [6] | [7]

O=C(Cl)c1ccccc1[N+](=O)[O-]
inactive: [1] | [8] | [3] | [4] | [5] | [9] | [10] | [6] | [7]

C=CC(=O)CCCCC
inactive: [1] | [8] | [3] | [4] | [5] | [9] | [10] | [6] | [7]

CCCC(CC)c1ccccc1 (stereo not given)
inactive: [1] | [2] | [3] | [4] | [9] | [10] | [6] | [7]

Cc1c(C(=O)c2c[nH]n(C)c2=O)ccc(S(C)(=O)=O)c1C1=NOCC1
inactive: [1] | [2] | [4] | [5] | [9] | [10] | [6] | [7]

CCCCSCCCC
inactive: [1] | [8] | [3] | [4] | [5] | [9] | [10] | [6] | [7]

Nc1nnnn1-c1ccccc1
inactive: [1] | [2] | [3] | [4] | [9] | [10] | [6] | [7]

OC1(c2ccc(Cl)cc2)CCNCC1
inactive: [1] | [2] | [3] | [4] | [5] | [10] | [7]

CC(C)CCOC(=O)c1ccccc1
inactive: [1] | [8] | [3] | [4] | [5] | [10] | [6] | [7]

O=C(O)CNC(=O)CNC(=O)CNC(=O)CSC(=O)c1ccccc1
inactive: [1] | [2] | [3] | [4] | [9] | [10] | [6] | [7]

Cn1nnc2c(C(N)=O)ncn2c1=O
inactive: [1] | [2] | [4] | [5] | [9] | [10] | [6] | [7]

O=C(NCN1CCOCC1)c1cnccn1
inactive: [1] | [2] | [4] | [5] | [9] | [10] | [6] | [7]

CC1=C(C(=O)O)N2C(=O)[C@@H](NC(=O)[C@H](N)c3ccccc3)[C@H]2SC1
inactive: [1] | [2] | [4] | [10] | [6] | [7]

O=C(CCCl)NCCc1ccccc1
inactive: [1] | [2] | [3] | [4] | [9] | [10] | [6] | [7]

O=C(O)CCCCCC(=O)O
inactive: [1] | [2] | [4] | [5] | [9] | [10] | [6] | [7]

CC/C=C\CCOC(=O)c1ccccc1O
inactive: [1] | [2] | [3] | [4] | [9] | [10] | [6] | [7]

ONc1ccccc1
inactive: [1] | [8] | [3] | [4] | [5] | [9] | [10] | [6] | [7]
